PubChem BioAssay
Inconclusive results are not listed. Activity calls are given as the source filed them.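 Rule for the calls, unless noted: active = normalized viability below 100% at a tested concentration; inactive = the rest.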

Legend:
[1] = growth inhibition of DIPG glioma cells, dose response, cell-based, SU-DIPG-XVII, MIPE5.0, CellTiter-Glo, qHTS (AID 1347060; cut-off not given, nearly all actives have AC50 up to about 26 µM;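 for AC50: cells exposed to compound for 48 hours before viability readout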); conditions: SU-DIPG-XVII viability, CellTiter-Glo ATP luminescence
[2] = growth inhibition of DIPG glioma cells, dose response, cell-based, SU-DIPG-XIII, MIPE5.0, CellTiter-Glo, qHTS (AID 1347064; cut-off not given, nearly all actives have AC50 up to about 23 µM;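 for AC50: cells exposed to compound for 48 hours before the viability read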); conditions: SU-DIPG-XIII viability, CellTiter-Glo ATP luminescence
[3] = viability loss in pontine glioma line – cell-based, SU-DIPG-XXV, MIPE5.0, CellTiter-Glo, qHTS, dose response (AID 1347065; cut-off not given, nearly all actives have AC50 up to about 26 µM;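 note: cells exposed to compound for 48 hours before ATP readout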); conditions: CellTiter-Glo ATP luminescence
[4] = JHH-DIPG-1 glioma cell viability, MIPE5.0 library, CellTiter-Glo luminescence, qHTS (AID 1347067; cut-off not given, nearly all actives have AC50 up to about 26 µM;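 note: cells exposed to compound for 48 hours before readout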); conditions: JHH-DIPG-1 glioma viability, CellTiter-Glo ATP luminescence
[5] = SU-DIPG-VI glioma cell viability, MIPE4.0 library, CellTiter-Glo luminescence, qHTS (AID 1347066; cut-off not given, nearly all actives have AC50 up to about 30 µM;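 note: cells exposed to compound for 48 hours before readout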); conditions: CellTiter-Glo ATP luminescence
[6] = SU-DIPG-XXV glioma cell viability, MIPE5.0 library, qHTS (AID 1347068; cut-off not given, nearly all actives have IC50 up to about 30 µM)
[7] = sensitizers of A549 cells to miR-34 induction, primary screen, imaging, A549 dox-inducible miR-34, nuclei and caspase counts (AID 1347080;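 active = compounds whose cell count with miR-34 switched on is under 0.7 times the count with it off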); conditions: A549 miR-34 inducible, Hoechst nuclei count, 48 h
[8] = survival rescue of mitochondrial mutant cells in low glucose, primary screen, MELAS cybrids, Rieske KO mouse fibroblasts, CellTiter-Glo (AID 1508586;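 active = mean z-score across replicates of 1.96 or higher in either the MELAS or the Rieske mutant cell line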;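 note: z relative to plate mean and SD of compound and empty wells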)
[9] = ovarian cancer cell viability with rucaparib, profiling panel, oncology-focused library, rucaparib conditional (AID 1508598); conditions: patient-derived ovarian cancer cells, CellTiter-Glo viability, 144 h, stronger effect = lower value

CCCCOc1nc(N)c2c(n1)N(Cc1cccc(CN3CCCC3)c1)CC(=O)N2
inactive: outcome [1] | outcome [2] | outcome [3]

CCCCN(CCCC)C(=O)CN1C[C@H](c2ccc3c(c2)OCO3)[C@@H](C(=O)O)[C@@H]1c1ccc(OC)cc1
inactive: outcome [1] | outcome [2] | outcome [3] | outcome [4]

Cc1ccc2c(=O)c3cccc(CC(=O)O)c3oc2c1C
active: viability ([9]; at 0.000305 µM, OCI-C5x cells, with rucaparib 10 µM, 100% = cells with rucaparib alone) 94.7% | viability ([9]; at 0.000305 µM, OCI-P5x cells, with rucaparib 20 µM, 100% = cells with rucaparib alone) 97% | viability ([9]; at 0.000305 µM, OCI-P5x cells, without rucaparib) 97.7% | viability ([9]; at 0.313 µM, OCI-P5x cells, with rucaparib 20 µM, 100% = cells with rucaparib alone) 68.4% | viability ([9]; at 0.313 µM, OCI-P5x cells, without rucaparib) 19.4%
inactive: outcome [1] | outcome [2] | outcome [3] | outcome [5] | outcome [4] | outcome [6] | fold change ([7]; stronger effect = lower value, cell number ratio, induced over uninduced) 0.947 | z-score ([8]; MELAS cybrid survival, CellTiter-Glo 48 h, stronger effect = higher value) -0.329 | viability ([9]; at 0.000305 µM, OCI-C5x cells, without rucaparib) 116% | viability ([9]; at 0.00122 µM, OCI-C5x cells, with rucaparib 10 µM, 100% = cells with rucaparib alone) 105% | viability ([9]; at 0.00122 µM, OCI-C5x cells, without rucaparib) 110% | viability ([9]; at 0.00122 µM, OCI-P5x cells, with rucaparib 20 µM, 100% = cells with rucaparib alone) 102% | viability ([9]; at 0.00122 µM, OCI-P5x cells, without rucaparib) 101% | viability ([9]; at 0.00488 µM, OCI-C5x cells, with rucaparib 10 µM, 100% = cells with rucaparib alone) 108% | viability ([9]; at 0.00488 µM, OCI-C5x cells, without rucaparib) 116% | viability ([9]; at 0.00488 µM, OCI-P5x cells, with rucaparib 20 µM, 100% = cells with rucaparib alone) 105% | viability ([9]; at 0.00488 µM, OCI-P5x cells, without rucaparib) 103% | viability ([9]; at 0.0195 µM, OCI-C5x cells, with rucaparib 10 µM, 100% = cells with rucaparib alone) 113% | viability ([9]; at 0.0195 µM, OCI-C5x cells, without rucaparib) 116% | viability ([9]; at 0.0195 µM, OCI-P5x cells, with rucaparib 20 µM, 100% = cells with rucaparib alone) 107% | viability ([9]; at 0.0195 µM, OCI-P5x cells, without rucaparib) 111% | viability ([9]; at 0.0781 µM, OCI-C5x cells, with rucaparib 10 µM, 100% = cells with rucaparib alone) 115% | viability ([9]; at 0.0781 µM, OCI-C5x cells, without rucaparib) 114% | viability ([9]; at 0.0781 µM, OCI-P5x cells, with rucaparib 20 µM, 100% = cells with rucaparib alone) 110% | viability ([9]; at 0.0781 µM, OCI-P5x cells, without rucaparib) 113% | viability ([9]; at 0.313 µM, OCI-C5x cells, with rucaparib 10 µM, 100% = cells with rucaparib alone) 116% | viability ([9]; at 0.313 µM, OCI-C5x cells, without rucaparib) 115% | viability ([9]; at 1.25 µM, OCI-C5x cells, with rucaparib 10 µM, 100% = cells with rucaparib alone) 118% | viability ([9]; at 1.25 µM, OCI-C5x cells, without rucaparib) 127% | viability ([9]; at 1.25 µM, OCI-P5x cells, with rucaparib 20 µM, 100% = cells with rucaparib alone) 104% | viability ([9]; at 1.25 µM, OCI-P5x cells, without rucaparib) 112% | viability ([9]; at 5 µM, OCI-C5x cells, with rucaparib 10 µM, 100% = cells with rucaparib alone) 103% | viability ([9]; at 5 µM, OCI-C5x cells, without rucaparib) 123% | viability ([9]; at 5 µM, OCI-P5x cells, with rucaparib 20 µM, 100% = cells with rucaparib alone) 104% | viability ([9]; at 5 µM, OCI-P5x cells, without rucaparib) 122%
6780: cell count ([7]; measured here: total cells with miR-34 induction, stronger effect = lower value)
7150: cell count ([7]; measured here: total cells without miR-34 induction)
1.03: fold change ([7]; measured here: relative caspase fold change +Dox/-Dox)
0.338: z-score ([8]; Rieske KO mouse fibroblast survival, CellTiter-Glo 72 h)

COc1cc(-c2nn(C3CCC(N4CCN(C(C)=O)CC4)CC3)c3ncnc(N)c23)ccc1NC(=O)c1cc2ccccc2n1C (stereo unspecified)
active: AC50 [1] 3.72 µM | AC50 [2] 7.42 µM | AC50 [3] 4.17 µM | AC50 [4] 7.42 µM
inactive: outcome [5] | outcome [6]

CCN(CC)CCNc1ccc(C)c2sc3ccccc3c(=O)c12
active: AC50 [1] 13.2 µM | AC50 [2] 20.9 µM | AC50 [3] 16.6 µM | AC50 [4] 18.6 µM

Cc1ccc(C(=O)OCc2ccc([C@@H](CN)C(=O)Nc3ccc4cnccc4c3)cc2)c(C)c1
active: AC50 [1] 12.9 µM | AC50 [2] 14.4 µM | AC50 [3] 9.1 µM

O=C(c1ccc(Nc2nc(C3CC3)cn3c(-c4cn[nH]c4)cnc23)c(F)c1)N1CCOCC1
active: AC50 [1] 5.25 µM | AC50 [2] 5.9 µM | AC50 [3] 3.72 µM | AC50 [4] 2.63 µM

CC[C@@H](C)Nc1cc(C(=O)NC2CC3CC[C@@H](C2)N3c2ccc(C(=O)C3CC3)cn2)c(C)cc1C(N)=O (stereo partly specified)
active: AC50 [1] 0.118 µM | AC50 [2] 0.166 µM | AC50 [3] 0.0934 µM | AC50 [4] 0.148 µM

N#Cc1c(N)nc(N)nc1N[C@H](c1nc2c(F)ccc(Cl)c2c(=O)n1-c1cccnc1)C1CC1
active: AC50 [1] 18.6 µM | AC50 [2] 13.2 µM | AC50 [3] 11.8 µM

Cc1cc(O)c(-c2ccc([C@@H](C)CN)cc2)c2c1[nH]c(=O)c1sccc12
active: AC50 [1] 0.118 µM | AC50 [2] 0.148 µM | AC50 [3] 0.148 µM

CCCCNc1ncc(-c2ccc(CN3CCOCC3)cn2)c(NC2CCC(O)CC2)n1 (stereo unspecified)
active: AC50 [1] 2.57 µM | AC50 [3] 1.82 µM
inactive: outcome [2]
